Measured values as given in PubChem BioAssay AID1571 (National Center for Advancing Translational Sciences (NCATS), 2009).
Inconclusive results are not listed. A call without a number means that no potency is given here. Active and inactive are the calls of the source. Calls follow the shape of the dose curve; as a rule, active = well fitted curve in the direction sought with a large enough effect; inconclusive = small, poorly fitted or top-dose-only effect, or effect the other way; inactive = flat fitted curve, though single readings scatter.

Test: Total Fluorescence Confirmation Counterscreen for Inhibitors of the Interaction of Thyroid Hormone Receptor and Steroid Receptor Coregulator 2, Fluorescein Fluoroprobe
In short: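 Counterscreen flagging optical interferers: compound incubated 5 hr at ambient temperature with 0.6 uM human TRbeta LBD, 20 nM fluorescein-SRC2 peptide and 1 uM T3. Readout is total fluorescence computed as S + 2P; concentration-response % activity reported.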

Row | SMILES | Potency
1 | C=CCSc1nnc2n(-c3ccccc3OC)c(=O)c3c4c(sc3n12)CCC4 | inactive
2 | COc1cc(NC(C)CCCN)c2ncccc2c1 (configuration not stated) | inactive
